Laboratory results as given in the OligoGym collection.

molecular target: GOLGA1; test: pooled miR-30 sensor sort-seq; sequence = guide strand; details: shRNA
Note: reference of the scale not given here.

Row | Sequence | sensor-assay potency score (higher = more potent)
1 | TTTACTTAGTTCCTGCTGCTGG | 0.484
2 | TTTATCTTCTGCAAGTTTCGGA | 0.43
3 | TATCACATGATCTCTCTGCTCT | 0.568

molecular target: GORASP1; test: as above; details: shRNA

Row | Sequence | sensor-assay potency score (higher = more potent)
4 | TTATCCTCCAACTTATGGGGGA | -0.359
5 | TGACTTGGAGTTATACACCATC | -1.14
6 | TAACTCGCTGCACTGGAGGTGG | -0.397
7 | TTATACACCATCAGCTTCAAGG | -1
8 | TTCCACATCCAGCACATGCCAC | -1.05
9 | AATATTAGCATTGATACCCATT | -1.46
10 | TACACCATCAGCTTCAAGGGCT | 0.394
11 | TCCATGTAGTCACTCTGCCTGG | -1.3
12 | TGAAGATGGTTCCACATCCAGC | -1.37
13 | TTCAGTAGTGCCTTCAGGGTGT | 0.45

molecular target: GP1BA; test: as above; details: shRNA

Row | Sequence | sensor-assay potency score (higher = more potent)
14 | TTTCAGGTAGAGCTCTTGGAGT | -0.846
15 | ATTTTCAGCATTGTCCTGCAGC | -0.496
16 | TTTGGTATTGTATACAGCGAGT | -0.992
17 | TTCAGCATTGTCCTGCAGCCAG | -0.558
18 | TAGAGGATCTCACAGTTGCATA | -1.69
19 | TAGTGGATTCTTGTGTTGGATG | -1.15
20 | AACTTGACCACAGTCCTTGTGG | 0.0455
21 | TAGACGGGAAACTTGTCTGAAT | -0.507
22 | TTGGGGTCCATCTAGGTGGGAA | -0.196
23 | TTGACCACAGTCCTTGTGGCAC | -0.461
24 | TATACAGCGAGTTCTCTTGGAG | -0.385
25 | TTTGGCTGTCTAGAGAAGCAGT | -0.816

molecular target: GP6; test: as above; details: shRNA

Row | Sequence | sensor-assay potency score (higher = more potent)
26 | TATTTTTTGAGACAAAGTCAGG | -1.21
27 | TTGTTTTCTAATGTGAAGGGAA | -0.126
28 | TAGCCCTGTACCATCTCTCGGG | -0.328
29 | ATTATTAGGATCACAGCCCCGA | -0.0711
30 | TTGCACAGGCTGATCTTGTTTT | -0.638
31 | TTCGTTTGTGAATGAGACGGTC | 0.0865
32 | TTTTGAGACAAAGTCAGGCTTC | 0.424
33 | TAGCATCGGTAGGTTCCGCTGT | -0.0169
34 | TTTGTTGGTAGAGATGAGGTTT | -0.205
35 | TTTTACACTAAGGAAAATGAAT | -1.19

molecular target: GPAA1; test: as above; details: shRNA

Row | Sequence | sensor-assay potency score (higher = more potent)
36 | TAGCTCAGCACGCACAACGGCG | -1.38
37 | TTGAGCTTGCGGAACATGCCCT | -0.132
38 | TGAGCTTGCGGAACATGCCCTC | -0.336
39 | AAAACCAGCGCCAAGAACCAGG | -1.17
40 | TAGCGCTGCCAGGAAGAGCTGC | -1.02
